The list is not random: actives were taken first. Their share in the collection is about 9.5%.
Tau fluor cs – Counterscreen qHTS for Inhibitors of Tau Fibril Formation, Fluorescence Polarization; tau K18 P301L Alexa594 fluorescence, heparin fibrillization; 280,000 compounds, 0.93% hits; Potency, µM (top dose mostly 57.7 µM), inactives show at the highest dose activity change, negative = decrease; also: nearly all actives have a fitted effect of over 55% in size
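Human K18 P301L tau (15 uM unlabeled plus 0.24 uM Alexa 594-labeled, final) in 100 mM sodium acetate pH 7 was mixed with compound and 20 uM heparin and incubated 6 hr at 37 C.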
Tau fibril ThT – qHTS for Inhibitors of Tau Fibril Formation, Thioflavin T Binding; Microtubule-associated protein tau (Homo sapiens), P10636; recombinant tau K18 P301L, heparin-induced fibrillization, ThT fluorescence; 270,000 compounds, 2.1% hits; Potency, µM (doses to about 57.4 µM), inactives show at the highest dose activity, negative = inhibition, most hits filed as inhibitors; AID 1460, 2008; also: nearly all actives have a fitted effect of over 55% in size
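Using a mix of unlabeled (15 uM) and Alexa 594-labeled (0.24 uM) tau K18 P301L, heparin-triggered fibrillization over 6 hr at 37 C was scored by ThT fluorescence.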
ALDH1A1 block – qHTS Assay for Inhibitors of Aldehyde Dehydrogenase 1 (ALDH1A1). Purified ALDH1A1, NADH fluorescence, propionaldehyde substrate. Potency, µM (doses to about 75.3 µM), inactives show at the top dose activity, negative = inhibition, actives largely listed as inhibitors. 220,000 compounds, 7.3% hits. AID 1030, 2008; active = well fitted inhibition curve with a large enough effect, not every such curve was filed as active; inconclusive = small, poorly fitted or top-dose-only effect, or another doubt; inactive = no such curve, though single readings can be large or run the other way;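 also: plate controls were no enzyme wells and a reference inhibitor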
Target sequence (P00352 whole entry, looked up): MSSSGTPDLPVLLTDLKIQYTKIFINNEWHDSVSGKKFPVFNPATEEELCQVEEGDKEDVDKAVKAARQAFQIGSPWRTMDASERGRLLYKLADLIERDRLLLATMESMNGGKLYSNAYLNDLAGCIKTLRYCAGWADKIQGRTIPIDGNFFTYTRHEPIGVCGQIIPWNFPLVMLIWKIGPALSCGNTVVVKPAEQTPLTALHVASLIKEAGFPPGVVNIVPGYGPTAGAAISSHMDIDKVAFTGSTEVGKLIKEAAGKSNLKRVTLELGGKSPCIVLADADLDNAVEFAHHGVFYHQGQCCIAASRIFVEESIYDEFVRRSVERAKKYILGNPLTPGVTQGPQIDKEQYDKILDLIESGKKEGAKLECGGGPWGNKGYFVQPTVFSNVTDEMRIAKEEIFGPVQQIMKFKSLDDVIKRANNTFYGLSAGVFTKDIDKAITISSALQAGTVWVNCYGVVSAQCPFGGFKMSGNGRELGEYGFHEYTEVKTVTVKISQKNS
NPSR antagonist – qHTS Assay for Antagonists of the Neuropeptide S Receptor: cAMP Signal Transduction | 220,000 compounds, 1% hits | Q6W5P4 | AID 1461, 2008 | Potency, µM (doses to about 38.3 µM), for inactives: at the top dose activity change, negative = inhibition, hits mostly inhibitors | CHO-NPSR cells, cAMP TR-FRET, antagonist mode; also: nearly all actives have a fitted effect of over 50% in size
HPGD block – qHTS Assay for Inhibitors of HPGD (15-Hydroxyprostaglandin Dehydrogenase); purified HPGD, NADH fluorescence kinetic, PGE2 substrate; 15-hydroxyprostaglandin dehydrogenase [NAD(+)] (Homo sapiens), P15428; AID 894, 2007; 150,000 compounds, 4.3% hits; Potency, µM, inactives show top-dose activity change, negative = inhibition, most hits filed as inhibitors; active = well fitted inhibition curve with a large enough effect, not every such curve was filed as active; inconclusive = small, poorly fitted or top-dose-only effect, or another doubt; inactive = no such curve, though single readings can be large or run the other way
Target sequence (P15428 whole entry, looked up): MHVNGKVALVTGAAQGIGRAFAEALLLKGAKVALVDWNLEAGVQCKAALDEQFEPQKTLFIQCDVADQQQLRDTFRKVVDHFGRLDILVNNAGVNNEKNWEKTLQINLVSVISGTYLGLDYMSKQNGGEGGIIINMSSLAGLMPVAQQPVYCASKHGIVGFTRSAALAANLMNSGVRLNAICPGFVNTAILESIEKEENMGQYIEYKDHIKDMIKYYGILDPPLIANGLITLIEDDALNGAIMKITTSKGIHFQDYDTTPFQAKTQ
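20 nM HPGD preincubated 15 min at room temperature with compound in 50 mM Tris-HCl pH 8, 0.01% Tween 20. Started with 1 mM NAD+ and 30 uM prostaglandin E2; NADH fluorescence (360/450 nm) read 5 times over 30-s intervals, last minus first.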
Tau fibril FP – qHTS for Inhibitors of Tau Fibril Formation, Fluorescence Polarization. K18 P301L tau heparin fibrillization, Alexa594 FP, 6 h. 280,000 compounds, 0.39% hits. Potency, µM (doses to about 57.7 µM), for inactives: at the highest dose activity, negative = inhibition, actives largely listed as inhibitors. Microtubule-associated protein tau (Homo sapiens), P10636; also: nearly all actives have a fitted effect of over 55% in size
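Compound effects on tau fibrillization are measured by Alexa 594 fluorescence polarization (ex 555, em 632 nm). K18 P301L tau is used at 15 uM with 0.24 uM labeled tracer, and 20 uM heparin induces aggregation over 6 hr at 37 C.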
The depositor's hits bear a star; [ ] = another dose, or the depositor's remark. Unless noted, calls follow the shape of the dose curve; as a rule, active = well fitted curve in the direction sought with a large enough effect; inconclusive = small, poorly fitted or top-dose-only effect, or another doubt; inactive = no such curve, though single readings can be large; an effect the other way counts as inactive or inconclusive. Unless noted, % is scaled to controls: 0 for no effect and ±100 for the full control effect; potency is read from the fitted curve at half-maximal effect.

Results for CC(C)CC(=O)Nc1nnc(S(=O)(=O)N2CCCCCC2)s1 ?
Tau fluor cs: -3%; Tau fibril ThT: 2.8µM*; Tau fibril FP: -2%

Results for CSc1nc(-c2ccco2)nn1S(=O)(=O)c1ccccc1 ?
Tau fluor cs: 0%; Tau fibril ThT: -16%; ALDH1A1 block: 14µM*; NPSR antagonist: 7%[46.1 µM]; HPGD block: 14µM*; Tau fibril FP: -6%

What do the screens show for `O=C(CC(=O)c1ccccc1O)c1ccc(F)cc1`?
Tau fluor cs: inconclusive; Tau fibril ThT: inconclusive; ALDH1A1 block: -6%; NPSR antagonist: inconclusive; HPGD block: 18µM*; Tau fibril FP: inconclusive

Results for C/C(=N\OCc1nc2ccccc2c(=O)n1/N=C/c1cc([N+](=O)[O-])ccc1O)c1ccccc1 ?
Tau fluor cs: 14µM*[quencher]; NPSR antagonist: -24%; Tau fibril FP: -5%

How did COc1ccc(CNS(=O)(=O)c2ccc(F)c(C(=O)Nc3ccccc3OC)c2)cc1 do in these assays?
Tau fluor cs: -29%; Tau fibril ThT: -12%; ALDH1A1 block: inconclusive; NPSR antagonist: -8%; Tau fibril FP: inconclusive

What do the screens show for `COc1ccc(/C=N/Nc2cc(C)nc(-n3nc(C)cc3C)n2)cc1`?
Tau fluor cs: inconclusive; Tau fibril ThT: inconclusive; ALDH1A1 block: -1%; NPSR antagonist: inconclusive; HPGD block: -4%; Tau fibril FP: inconclusive

How did COc1ccc(CNC(=O)[C@H](C)[C@@H]2C[C@@]2(C)[C@@H](NC(=O)OCc2ccccc2)c2ccccc2)cc1OC do in these assays?
Tau fluor cs: 7%; Tau fibril ThT: 7%; ALDH1A1 block: -4%; NPSR antagonist: -13%; HPGD block: inconclusive; Tau fibril FP: 3%

Results for O=C(CSc1ccc([N+](=O)[O-])cc1)Nc1cccc(S(=O)(=O)Nc2ccccc2F)c1 ?
Tau fluor cs: inconclusive; Tau fibril ThT: inconclusive; ALDH1A1 block: 5µM*; NPSR antagonist: -25%; Tau fibril FP: inconclusive

How did O=C(CCC1N=C2c3ccccc3N=C(SCc3ccc(F)cc3)N2C1=O)NCCc1ccccc1 (stereo not drawn) do in these assays?
Tau fluor cs: 3%; Tau fibril ThT: 1%; Tau fibril FP: -2%

What do the screens show for `Cc1cccc(Cn2c(COc3ccccc3)nc3ccccc32)c1`?
Tau fluor cs: -12%; Tau fibril ThT: -16%; Tau fibril FP: 7%

How did CC(=O)c1cccc(NS(=O)(=O)c2cccc(C(=O)O)c2)c1 do in these assays?
ALDH1A1 block: -2%; HPGD block: -9%

What do the screens show for `CCOc1ccc(CNC(=S)N/N=C\c2ccc([N+](=O)[O-])cc2)cc1`?
Tau fluor cs: inconclusive; Tau fibril ThT: inconclusive; ALDH1A1 block: 3.2µM*; NPSR antagonist: 0%[46.1 µM]; HPGD block: -23%; Tau fibril FP: -4%

Results for COc1ccc(C(=O)Nc2ccc(-c3nnc4n3CCCCC4)cc2)cc1 ?
Tau fluor cs: -1%; Tau fibril ThT: -3%; Tau fibril FP: 3%

Results for CCn1cc(-c2csc(N)n2)c(C)n1 ?
Tau fluor cs: -14%; Tau fibril ThT: -16%; ALDH1A1 block: 0%; NPSR antagonist: 15%; Tau fibril FP: -7%

How did CC1CCCN(c2ccc(C(=O)Nc3ccc4c(c3)OCO4)cc2[N+](=O)[O-])C1 (stereo not drawn) do in these assays?
Tau fluor cs: inconclusive; Tau fibril ThT: 7.1µM*; ALDH1A1 block: inconclusive; NPSR antagonist: -47%; HPGD block: -11%; Tau fibril FP: 5%

What do the screens show for `C=CCS/C(N)=N\N=C\c1c(O)ccc2ccccc12`?
Tau fluor cs: 11µM*[quencher]; Tau fibril ThT: inconclusive; NPSR antagonist: inconclusive; Tau fibril FP: 9%

How did O=C(CCCN1C(=O)c2cccc3cccc(c23)C1=O)Nc1ccon1 do in these assays?
Tau fluor cs: -5%; Tau fibril ThT: -3%; ALDH1A1 block: -1%; NPSR antagonist: 7%; Tau fibril FP: -5%

What do the screens show for `C[C@]12CC[C@H](O)CC1=CC[C@H]1[C@@H]2CC[C@@]2(C)C(N(CCO)CCO)CC[C@@H]12` (stereo partly drawn)?
ALDH1A1 block: 2%[13.5 µM]; HPGD block: -1%

How did COC(=O)C1=C(C)N(c2ccc(OC)c(OC)c2)C(=O)/C1=C\c1ccco1 do in these assays?
Tau fluor cs: -12%; Tau fibril ThT: inconclusive; ALDH1A1 block: 0%; NPSR antagonist: -5%; Tau fibril FP: -2%

Results for Cc1[nH]n(-c2ncc(-c3ccccc3)s2)c(=O)c1C(c1ccc(Br)cc1)C(C#N)C#N (stereo not drawn) ?
Tau fluor cs: inconclusive; Tau fibril ThT: 8.9µM*; ALDH1A1 block: 13µM*; NPSR antagonist: -54%; HPGD block: 10µM*; Tau fibril FP: 35µM*

What do the screens show for `Cc1ccc(OCC(=O)N/N=C\c2cn(Cc3ccccc3)c3ccccc23)cc1C`?
Tau fluor cs: inconclusive; Tau fibril ThT: inconclusive; ALDH1A1 block: 13µM*; NPSR antagonist: -36%; HPGD block: inconclusive; Tau fibril FP: 8%

Results for CC(C)/C=C1\CC/C(=C\c2ccc(N(C)C)cc2)C1=O ?
Tau fluor cs: 16%; Tau fibril ThT: 2µM*; ALDH1A1 block: -10%; NPSR antagonist: 2%; HPGD block: -2%; Tau fibril FP: 19%

How did COc1ccc(C(=O)NCC(c2ccc(N(C)C)cc2)N2CCCC2)c(OC)c1 (stereo not drawn) do in these assays?
Tau fluor cs: 0%; Tau fibril ThT: -3%; Tau fibril FP: 4%

How did COc1cccc(NC(=O)C2CCCN2S(=O)(=O)c2ccc3nc(-c4ccccc4)[nH]c3c2)c1 (stereo not drawn) do in these assays?
Tau fluor cs: -11%; Tau fibril ThT: -11%; Tau fibril FP: -15%

Screens deposited in PubChem BioAssay by National Center for Advancing Translational Sciences (NCATS).
